Results filed as inconclusive are left out. Where a call stands in place of a potency, no number is given. The source made the active and inactive calls. Calls follow the shape of the dose curve; as a rule, active = well fitted cell-killing curve with a large enough effect; inconclusive = small, poorly fitted or top-dose-only effect; inactive = flat fitted curve, though single readings scatter.
test: Cell Viability - LYMP2-020 (AID 986); details: series mostly up to 92.2 µM; also: nearly all actives have a fitted effect of over 55% in size
In short: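 qHTS, 2500 cells/well; 5 hr then 24 hr compound exposure, 37 C; CellTiter-Glo luminescence after 30 min RT; ATP decrease taken as cytotoxicity; AC50 via Hill equation; tetraoctylammonium bromide positive control.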
Potency is read from the fitted curve at half-maximal effect.

| SMILES | Potency |
| --- | --- |
| CCCCCCc1ccc(-c2ccc(C#N)cc2)cc1 | inactive |
| Nc1cnn([C@@H]2O[C@H](CO)[C@@H](O)[C@H]2O)c(=O)n1 | inactive |
| CCCCCCCCOc1ccc(C(=O)O)cc1 | inactive |
| Oc1c(Cl)cc(Cl)c(Cl)c1Cl | inactive |
| CC(C)OCC1CO1 (configuration not stated) | inactive |
| C/C(Cl)=C/CCl | inactive |
| CCCCNCC | inactive |
| O=c1[nH]ncc2ccccc12 | inactive |
| c1ccc(COCc2ccccc2)cc1 | inactive |
| O=[N+]([O-])c1cccc(I)c1 | inactive |
| Nc1ccc2c(c1)C(=O)c1ccccc1C2=O | inactive |
| c1ccc2c(c1)ccc1ccccc12 | inactive |
| Nc1ccc(N=Nc2ccccc2)c(N)c1 | inactive |
| Cc1ccc(C(=O)O)cc1[N+](=O)[O-] | inactive |
| COc1ccc([N+](=O)[O-])cc1N | inactive |
| OCC(CO)(CBr)CBr | inactive |
| Nc1cc(C(=O)O)c(O)c(S(=O)(=O)O)c1 | inactive |
| Oc1ccc2c(c1)OCO2 | inactive |
| c1ccncc1 | inactive |

| SMILES | Potency |
| --- | --- |
| CC(=O)OC1CC(C)OC(C)O1 (configuration not stated) | inactive |
| O=C(OCc1ccccc1)c1ccccc1O | inactive |
| C/C=C/C=C/C=O | 31.6 µM (active) |
| CCN(CC)c1ccc2c(C)cc(=O)oc2c1 | inactive |
| c1c[nH]cn1 | inactive |
| c1ccc(SCCSc2ccccc2)cc1 | inactive |
| O=C(O)/C=C/c1ccc(/C=C/C(=O)O)cc1 | inactive |
| CCCCOC(=O)COc1ccc(Cl)cc1Cl | inactive |
| CC(=O)OC(C(=O)c1ccccc1)c1ccccc1 (configuration not stated) | inactive |
| CCCCCCN | inactive |
| CC(=O)Nc1cccc(C)c1 | inactive |
| CCC(Cl)CC(Cl)C(Cl)C(Cl)C(Cl)C(C)Cl (configuration not stated) | inactive |
| COc1ccc(C)cc1N | inactive |
| CCc1ccc(C(c2ccc(CC)cc2)C(Cl)Cl)cc1 | inactive |
| O=[N+]([O-])c1ccccc1Nc1ccccc1 | inactive |
| C=CC1CO1 (configuration not stated) | inactive |
| COc1cc(-c2ccc(N=C=O)c(OC)c2)ccc1N=C=O | inactive |
| CCOC(=O)C1OC1c1ccccc1 (configuration not stated) | inactive |

test: Cell Viability - LYMP2-022 (AID 987); details: LYMP2-022 lymphoblastoid cell viability; series mostly up to 92.2 µM; also: nearly all actives have a fitted effect of over 55% in size
In short: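 Luminescent ATP read-out (CellTiter-Glo, 30 min, RT) after 24 hr, 37 C compound exposure of 2500 human lymphoblastoid cells/well in complete medium. Cytotoxicity taken as concentration-dependent ATP loss; AC50 from standard Hill equation.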

| SMILES | Potency |
| --- | --- |
| CCCCCCc1ccc(-c2ccc(C#N)cc2)cc1 | inactive |
| Nc1cnn([C@@H]2O[C@H](CO)[C@@H](O)[C@H]2O)c(=O)n1 | inactive |
| CCCCCCCCOc1ccc(C(=O)O)cc1 | inactive |
| Oc1c(Cl)cc(Cl)c(Cl)c1Cl | inactive |
| CC(C)OCC1CO1 (configuration not stated) | inactive |
| C/C(Cl)=C/CCl | inactive |
| CCCCNCC | inactive |
| O=c1[nH]ncc2ccccc12 | inactive |
| c1ccc(COCc2ccccc2)cc1 | inactive |
| O=[N+]([O-])c1cccc(I)c1 | inactive |
| c1ccc2c(c1)ccc1ccccc12 | inactive |
| Nc1ccc(N=Nc2ccccc2)c(N)c1 | inactive |
| Cc1ccc(C(=O)O)cc1[N+](=O)[O-] | inactive |
| COc1ccc([N+](=O)[O-])cc1N | inactive |
| OCC(CO)(CBr)CBr | inactive |
| Nc1cc(C(=O)O)c(O)c(S(=O)(=O)O)c1 | inactive |
| Oc1ccc2c(c1)OCO2 | inactive |
| c1ccncc1 | inactive |

| SMILES | Potency |
| --- | --- |
| CC(=O)OC1CC(C)OC(C)O1 (configuration not stated) | inactive |
| O=C(OCc1ccccc1)c1ccccc1O | inactive |
| C/C=C/C=C/C=O | 25.1 µM (active) |
| CCN(CC)c1ccc2c(C)cc(=O)oc2c1 | inactive |
| c1c[nH]cn1 | inactive |
| c1ccc(SCCSc2ccccc2)cc1 | inactive |
| O=C(O)/C=C/c1ccc(/C=C/C(=O)O)cc1 | inactive |
| CCCCOC(=O)COc1ccc(Cl)cc1Cl | inactive |
| CC(=O)OC(C(=O)c1ccccc1)c1ccccc1 (configuration not stated) | inactive |
| CCCCCCN | inactive |
| CC(=O)Nc1cccc(C)c1 | inactive |
| CCC(Cl)CC(Cl)C(Cl)C(Cl)C(Cl)C(C)Cl (configuration not stated) | inactive |
| COc1ccc(C)cc1N | inactive |
| CCc1ccc(C(c2ccc(CC)cc2)C(Cl)Cl)cc1 | inactive |
| O=[N+]([O-])c1ccccc1Nc1ccccc1 | inactive |
| C=CC1CO1 (configuration not stated) | inactive |
| COc1cc(-c2ccc(N=C=O)c(OC)c2)ccc1N=C=O | inactive |
| CCOC(=O)C1OC1c1ccccc1 (configuration not stated) | inactive |

test: Cell Viability - LYMP2-024 (AID 988); details: LYMP2-024 lymphoblastoid cell viability; series mostly up to 92.2 µM; also: nearly all actives have a fitted effect of over 60% in size
In short: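 ATP-based luminescence (CellTiter-Glo, 30 min RT) after 24 h compound exposure at 37 C of 2500 lymphoblastoid cells/well; decrease in ATP taken as cytotoxicity. qHTS concentration-response fitted to standard Hill equation for AC50.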

| SMILES | Potency |
| --- | --- |
| CCCCCCc1ccc(-c2ccc(C#N)cc2)cc1 | inactive |
| Nc1cnn([C@@H]2O[C@H](CO)[C@@H](O)[C@H]2O)c(=O)n1 | inactive |
| CCCCCCCCOc1ccc(C(=O)O)cc1 | inactive |
| Oc1c(Cl)cc(Cl)c(Cl)c1Cl | inactive |
| CC(C)OCC1CO1 (configuration not stated) | inactive |
| C/C(Cl)=C/CCl | inactive |
| CCCCNCC | inactive |
| O=c1[nH]ncc2ccccc12 | inactive |
| c1ccc(COCc2ccccc2)cc1 | inactive |
| O=[N+]([O-])c1cccc(I)c1 | inactive |
| Nc1ccc2c(c1)C(=O)c1ccccc1C2=O | inactive |
| c1ccc2c(c1)ccc1ccccc12 | inactive |
| Nc1ccc(N=Nc2ccccc2)c(N)c1 | inactive |
| Cc1ccc(C(=O)O)cc1[N+](=O)[O-] | inactive |
| COc1ccc([N+](=O)[O-])cc1N | inactive |
| OCC(CO)(CBr)CBr | inactive |
| Nc1cc(C(=O)O)c(O)c(S(=O)(=O)O)c1 | inactive |
| Oc1ccc2c(c1)OCO2 | inactive |
| c1ccncc1 | inactive |
| CC(=O)OC1CC(C)OC(C)O1 (configuration not stated) | inactive |

| SMILES | Potency |
| --- | --- |
| O=C(OCc1ccccc1)c1ccccc1O | inactive |
| C/C=C/C=C/C=O | 25.1 µM (active) |
| CCN(CC)c1ccc2c(C)cc(=O)oc2c1 | inactive |
| c1c[nH]cn1 | inactive |
| c1ccc(SCCSc2ccccc2)cc1 | inactive |
| O=C(O)/C=C/c1ccc(/C=C/C(=O)O)cc1 | inactive |
| CCCCOC(=O)COc1ccc(Cl)cc1Cl | inactive |
| CC(=O)OC(C(=O)c1ccccc1)c1ccccc1 (configuration not stated) | inactive |
| CCCCCCN | inactive |
| CC(=O)Nc1cccc(C)c1 | inactive |
| CCC(Cl)CC(Cl)C(Cl)C(Cl)C(Cl)C(C)Cl (configuration not stated) | inactive |
| COc1ccc(C)cc1N | inactive |
| CCc1ccc(C(c2ccc(CC)cc2)C(Cl)Cl)cc1 | inactive |
| C[C@@H]1CC2(OC(O)[C@]3(C)O[C@H]23)O[C@H]2C[C@@]3(C)[C@@H]4CC[C@H]5C(C)(C)C(O[C@@H]6OC[C@@H](O)[C@H](O)[C@H]6O)CC[C@@]56C[C@@]46CC[C@]3(C)[C@@H]12 (some centres not stated) | 39.8 µM (active) |
| O=[N+]([O-])c1ccccc1Nc1ccccc1 | inactive |
| C=CC1CO1 (configuration not stated) | inactive |
| COc1cc(-c2ccc(N=C=O)c(OC)c2)ccc1N=C=O | inactive |
| CCOC(=O)C1OC1c1ccccc1 (configuration not stated) | inactive |
| COc1ccc(C(=O)Nc2ccccc2)cc1[N+](=O)[O-] | inactive |

— PubChem BioAssay (NCATS)
